Sampled rows, rich in hits. Any-hit rate of the full collection: about 3.8%.
A549 tox: counter-screen for Nrf2 inhibitors: cytotoxicity in A549 cells; A549 ARE-Fluc cells, CellTiter-Fluor viability, 18-24 h; Potency, µM (top dose mostly 46 µM), for inactives: top-dose activity change, negative = cytotoxicity, most hits filed as inhibitors; 390,000 compounds, 0.16% hits; further: on the % scale 0 is the no-effect control and ±100 the full control effect
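A549 ARE-Fluc cells in 5% FBS OPTI-MEM, 5000 cells/well, rested 2 h then exposed to compounds in concentration-response for 18-24 h at 37 °C. Viability by CellTiter-Fluor fluorescence (Ex 405/Em 525) after 30 min; luciferase luminescence (BugLite, 15 min, RT) read afterwards.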
S2 tox: viability counter-screen for ATXN expression inhibitors. S2 cells (HEK-293 line with an ATXN2-luciferase reporter) viability, CellTiter-Fluor protease fluorescence, 24 h. Potency, µM (titrated, usually from 56.7 µM), usual class: cytotoxic. 400,000 compounds, 0.49% hits. AID 651635; further: nearly all actives have a fitted effect of over 40% in size
Nrf2 block: inhibitors of Nrf2 signaling; AID 504444; A549 ARE-Fluc reporter, luciferase luminescence, 18-24 h; 360,000 compounds, 2.1% hits; Potency, µM (top dose mostly 46 µM), for inactives: top-dose activity change, negative = inhibition, actives largely listed as inhibitors; further: on the % scale 0 is the no-effect control and ±100 the full control effect; nearly all actives have a fitted effect of over 60% in size
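Two sequential reads on A549 ARE_Fluc cells exposed to compound for 18-24 h: a CellTiter-Fluor fluorescence read for viability, then a luciferase luminescence read for Nrf2/ARE activity.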
HepG2 tox: counter-screen for TGF-b inhibitors: cytotoxicity in HepG2 cells. HepG2 CAGA-GFP viability, ATP luminescence, 18 h. Potency, µM (top dose mostly 46.1 µM), without a hit: at the top dose activity change, negative = cytotoxicity, hits mostly cytotoxic. 410,000 compounds, 0.76% hits. AID 588856
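CellTiter-Glo luminescence gave cytotoxicity after 18 hours at 37 degrees C. The cells were HepG2 CAGA-GFP in 1% FBS DMEM, stimulated with 500 pg/mL TGF-beta after compound addition. %Activity was normalised to no-cell wells (complete cell-killing) and DMSO (no toxicity), and curves were fitted and classified.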
ATXN2 expr inh: ATXN2 expression inhibition | HEK-293 ATXN2-luciferase reporter, luminescence, 24 h | Potency, µM (series often up to 57 µM), without a hit: at the top dose activity change, negative = inhibition, most hits filed as inhibitors | 360,000 compounds, 0.72% hits | AID 1745845; further: on the % scale 0 is the no-effect control and ±100 the full control effect; nearly all actives have a fitted effect of over 55% in size
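qHTS (up to 57 uM final) was run with 24 h compound exposure of reporter cells at 37 °C. Each well was multiplexed: SteadyGlo luminescence measured ATXN2-luciferase expression after a fluorogenic Gly-Phe-AFC viability readout (25 uM final).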
TGFb SMAD3 inh: inhibitors of TGF-b signaling | HepG2 CAGA-GFP TGF-b/SMAD3 reporter, GFP fluorescence, 18 h; TGF-beta stimulated, 500 pg/mL final | Potency, µM (top dose mostly 46.1 µM), for the others: at the top dose activity, negative = inhibition, actives largely listed as inhibitors | 410,000 compounds, 1.2% hits | AID 588855; further: on the % scale 0 is the no-effect control and ±100 the full control effect; nearly all actives have a fitted effect of over 65% in size
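TGF-beta reporter screen: HEPG2 CAGA-GFP, 1% FBS, 500 pg/mL TGF-beta final, 18 h; per-cell GFP summed per well; curves fitted and categorized by class.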
Active calls of the source: *; i = inactive; ? = inconclusive; · = not tested or not shown. The call rests on the fitted dose curve; in most records, active means well fitted curve in the direction sought with a large enough effect; inconclusive means small, poorly fitted or top-dose-only effect, or another doubt; inactive means no such curve, though single readings can be large; an effect the other way counts as inactive or inconclusive. Potency means the concentration at half of the fitted maximal effect.

SMILES	A549 tox	S2 tox	Nrf2 block	HepG2 tox	ATXN2 expr inh	TGFb SMAD3 inh
NC(Cc1ccc(Cl)cc1)c1csc(NC(=O)Nc2ccccc2)n1 (stereo unspecified)	·	?	·	16µM*	?	16µM*
Brc1ccc(-c2csc3[n+]2CCCCC3)cc1	-9%	i	16µM*	0%	-14%	8%
NC(=O)C1(N2CCCCC2)CCN(c2ccc3nnc(-c4ccccc4)n3n2)CC1	0%	i	-18%	4%	-10%	-2%
COc1ccc([C@@H]2CNC(=O)C2)cc1OC1CCCC1	·	·	·	·	3%	·
O=C(c1ccc2c3n(nc2c1)-c1ccccc1CO3)N1CCOCC1	2%	i	?	7.9µM*	14%	-9%
COc1cccc(NC(=O)Nc2nc(SC)ns2)c1	-8%	i	14%	-42%	42%	?
COc1ccc(-n2c(C)cc(C(=O)COC(=O)c3ccc(O)cc3O)c2C)cc1	?	i	13µM*	-41%	?	?
Cc1cccc(CNC(=O)c2cnn(-c3ncc(C)c(-c4cccs4)n3)c2C2CC2)n1	·	i	·	·	·	·
Cc1cccc(-n2c3c(cc(-c4nc(-c5ccc(Cl)cc5)cs4)c2=O)C(=O)CC(C)(C)C3)c1	4%	i	-3%	1%	-1%	-28%
CCCC(=O)Nc1ccc(Sc2ccc([N+](=O)[O-])cc2)cc1	-6%	i	?	-16%	?	-11%
CC1=CC(=O)C(C(C)C)=C/C1=N/OS(=O)(=O)c1ccccc1	?	3.2µM*	?	-99%	·	5µM*
CC(C)(C)Cc1c(-c2ccc(F)cc2)nc2ccc(Cl)cn12	·	?	·	-55%	-37%	11µM*
COC(=O)c1ccc(NC(=O)CC2C(=O)N(c3cccc(OC)c3)C(=O)N2Cc2cccc(OC)c2)cc1 (stereo unspecified)	-2%	·	-15%	-15%	·	-21%
COc1ccc(CN2CCN(S(=O)(=O)c3ccc(NC(C)=O)cc3)CC2)cc1	-12%	i	16µM*	-17%	-10%	-14%
CC1CC(C)CN(C(C(=O)NC2CCCCC2)c2cc3ccccc3o2)C1 (stereo unspecified)	·	i	·	-24%	-32%	16µM*
COc1cccc(OC)c1C(=O)Nc1ccccc1N1CCCCC1	-2%	i	?	4%	-25%	?
Cc1cc(OCC(=O)NCCc2nc3ccccc3[nH]2)cc(C)c1Cl	2%	·	?	-45%	·	20µM*
Cc1ccc(S(=O)(=O)N2CCOCC2)cc1NC(=O)COc1ccccc1Cc1ccccc1	-7%	i	?	-26%	-15%	-7%
COc1ccc2c(C)c(CCC(=O)NCCc3ccccc3OC)c(=O)oc2c1	1%	i	-14%	-2%	0%	-1%
N#CC(C#N)=C1C=CC=CN1/C(=C\c1ccco1)C(=O)c1ccc(Br)cc1	?	?	?	13µM*	18µM*	3.2µM*
Cc1ccc(S(=O)(=O)N2C[C@]3(O)C[C@@H]4C(=O)N(c5ccccc5)C(=O)[C@@H]4C[C@]3(OC(=O)NC3CCCC3)C2)cc1	·	i	·	-22%	10%	-4%
Cn1cc(SCC(N)=O)c2ccccc21	-3%	?	16%	-2%	0%	3%
Cc1ccc(S(=O)(=O)N2[C@@H](c3ccc(Br)cc3)C(C(=O)O)=CC[C@H]2c2ccc(Cl)c(Cl)c2)cc1	-16%	i	26µM*	-30%	-10%	?
Cc1cc(C)cc(OCC(O)CN2CCC(CN3C(=O)c4cccc5cccc(c45)C3=O)CC2)c1 (stereo unspecified)	?	·	18µM*	20µM*	20µM*	?

Screens from PubChem.
